Assay outcomes from PubChem BioAssay.
KB-V1 MDR tox = KB-V1 MDR subline cytotoxicity; KB-V1 MDR cells viability, CellTiter-Glo, 72 h; Potency, µM (titrated, usually from 46.1 µM), usual class: cytotoxic; actives 3.4% (n = 400,000); AID 1347076; note: % is set by controls: 0 for no effect and ±100 for the full control effect; nearly all actives have a fitted effect of over 60% in size
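Potencies derive from concentration-effect curves fitted to normalized luminescence (CellTiter-Glo) of KB-V1 cells treated for 72 h at 37 degrees C in phenol-red-free DMEM containing 10% FBS.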
SW480 rerep = induces DNA re-replication in SW480 colon adenocarcinoma cells; actives 1.8% (n = 340,000); SW480 DNA re-replication, Hoechst DNA content imaging, 48 h; AID 624297; Potency, µM (top dose mostly 46.1 µM), for the others: at the highest dose re-replication activation, most hits filed as activators; note: % of control where 0% means no effect; nearly all actives have a fitted effect of over 55% in size
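DNA re-replication was detected as more nuclei of elevated Hoechst intensity after 48 hr exposure to compound (23 nL pinned per well of 250 cells).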
KB-3-1 cytotox = kills parental KB-3-1 adenocarcinoma cells. KB-3-1 viability, CellTiter-Glo ATP luminescence, 72 h. Potency, µM (series often up to 46.1 µM), most hits filed as cytotoxic. actives 1.4% (n = 400,000); note: % is set by controls: 0 for no effect and ±100 for the full control effect; nearly all actives have a fitted effect of over 60% in size
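Viability of parental KB-3-1 cells, measured by CellTiter-Glo luminescence, followed a 72 h incubation at 37 °C with pinned compounds in phenol-red-free DMEM containing 10% FBS.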
MCF10A rereplic = induces DNA re-replication in MCF 10a normal breast cells; MCF 10A DNA re-replication, Hoechst nuclear intensity, 48 h; Potency, µM (series often up to 46.1 µM), for inactives: at the top dose activity, positive = re-replication, hits mostly activators; actives 2.9% (n = 350,000); AID 624296; note: % of control where 0% means no effect; nearly all actives have a fitted effect of over 50% in size
HT1080 IDH1KD tx = HT-1080 IDH1 knockdown cell toxicity (counter line); Potency, µM (doses to about 46.1 µM), without a hit: at the top dose activity, negative = toxicity, hits mostly cytotoxic; AID 686971; actives 2% (n = 360,000); HT-1080 IDH1 knockdown viability, ATP luminescence, 48 h;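 note: 0% = DMSO wells and -100% = cell-free medium wells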
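Viability of IDH1-knockdown HT-1080 fibrosarcoma cells was assessed by CellTiter-Glo after 48 h at 37 °C with titrated compound; concentration-effect curves were classified by fit quality and response size.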
HT1080NT lethal = kills 2HG-producing HT-1080-NT fibrosarcoma cells. HT-1080-NT fibrosarcoma viability, CellTiter-Glo ATP luminescence, 48 h. Potency, µM (top dose mostly 46.1 µM), for the others: top-dose activity, negative = less viability, usual class: cytotoxic. actives 1.6% (n = 360,000). AID 686970;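 note: NT is the 2HG producing partner of a matched IDH1 knockdown line; 0% = DMSO-treated cells and -100% = media-only wells without cells; nearly all actives have a fitted effect of over 55% in size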
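750 cells/well, RPMI + 5% FBS; 2 h settle, compound pin-transfer, 48 h at 37 degrees C. CellTiter-Glo 10 min RT, luminescence. Normalized to DMSO and media-only wells.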
The depositor's hits bear a star. Only some compounds are listed: those with a hit (about 7.9% of all), similar ones and a draw of the others. Calls come from the whole dose curve; as a rule, active = well fitted curve in the direction sought with a large enough effect; inconclusive = small, poorly fitted or top-dose-only effect, or another doubt; inactive = no such curve, though single readings can be large; an effect the other way counts as inactive or inconclusive. Potency is the fitted concentration of half-maximal effect.

For Cc1nn(-c2cc(N3CCCCC3)ccc2N)c(=O)c2ccccc12 the results were KB-V1 MDR tox inactive, SW480 rerep 0%, KB-3-1 cytotox inactive, MCF10A rereplic -1%, HT1080 IDH1KD tx 3% and HT1080NT lethal 3%.
Screening CN(C)/C=C/C(=O)c1cccc(Cl)c1 returned KB-V1 MDR tox inactive, SW480 rerep 0%, KB-3-1 cytotox inactive, MCF10A rereplic 5.8µM*, HT1080 IDH1KD tx 2% and HT1080NT lethal 0%.
`Cc1cccc(C)c1-n1nnnc1C(c1ccnc2ccccc12)N(CCN(C)C)Cc1ccccc1` (centres undefined) gave KB-V1 MDR tox inconclusive, KB-3-1 cytotox inconclusive, HT1080 IDH1KD tx 21µM* and HT1080NT lethal 21µM*.
Screening CCc1ccccc1N1CC(c2nc3ccccc3n2CC(C)C)CC1=O (centres undefined) returned KB-V1 MDR tox inactive and KB-3-1 cytotox inactive.
CN(C)C=Nc1ccc([N+](=O)[O-])c2ccccc12 was read as KB-V1 MDR tox inactive, KB-3-1 cytotox inactive, HT1080 IDH1KD tx -13% and HT1080NT lethal -15%.
For CCCCn1nc(C(=O)Nc2ccc(-n3cnnn3)cc2)c2ccccc2c1=O the results were KB-V1 MDR tox inconclusive, SW480 rerep inconclusive, KB-3-1 cytotox inactive, MCF10A rereplic 0%, HT1080 IDH1KD tx 4% and HT1080NT lethal 6%.
O=C(CCS(=O)(=O)c1cc(Br)cc2c1N(C(=O)C1CC1)CC2)NCc1ccccc1Cl was read as KB-V1 MDR tox inactive and KB-3-1 cytotox inactive.
Cc1ccc(C)c(N2N=C(C(=O)Nc3ccccc3N3CCCC3)CCC2=O)c1 was read as KB-V1 MDR tox inconclusive, SW480 rerep inconclusive, KB-3-1 cytotox inactive, MCF10A rereplic 21µM*, HT1080 IDH1KD tx inconclusive and HT1080NT lethal inconclusive.
Cc1c(C(=O)CN2CCN(c3ccccc3)CC2)c2ccccc2n1C was read as KB-V1 MDR tox inactive, SW480 rerep -8%, KB-3-1 cytotox inactive, MCF10A rereplic 10%, HT1080 IDH1KD tx -11% and HT1080NT lethal -19%.
`COc1cccc(-n2nnnc2SCC(=O)NCCc2ccccc2)c1` gave KB-V1 MDR tox inactive, SW480 rerep -2%, KB-3-1 cytotox inactive, MCF10A rereplic -1%, HT1080 IDH1KD tx -2% and HT1080NT lethal 0%.
`COc1ccc([C@@H]2C[C@H]3CN(c4ccccc4)C(=O)[C@]34CCCN24)c(OC)c1OC` gave KB-V1 MDR tox inactive, SW480 rerep -14%, KB-3-1 cytotox inactive, MCF10A rereplic -3%, HT1080 IDH1KD tx 10% and HT1080NT lethal 8%.
For Cc1oc(-c2ccccc2)nc1Cn1c(=O)cc(-c2ccccc2)c2c(C)nn(C)c21 the results were KB-V1 MDR tox inactive and KB-3-1 cytotox inactive.
Oc1ccc(-c2cnc(-c3ccc(O)cc3)nc2)cc1 was read as KB-V1 MDR tox inactive, SW480 rerep 1%, KB-3-1 cytotox inconclusive, MCF10A rereplic inconclusive, HT1080 IDH1KD tx 0.21µM* and HT1080NT lethal inconclusive.
`COc1cccc(-n2nnnc2SCC(=O)NC2CCCC2)c1` gave KB-V1 MDR tox 21µM*, SW480 rerep -2%, KB-3-1 cytotox inactive, MCF10A rereplic 3%, HT1080 IDH1KD tx -1% and HT1080NT lethal -3%.
Cc1cccc(NS(=O)(=O)c2ccc(C(=O)N3CCN(c4ccccc4O)CC3)cc2)c1C was read as KB-V1 MDR tox inconclusive, SW480 rerep 1%, KB-3-1 cytotox inconclusive, MCF10A rereplic 23µM*, HT1080 IDH1KD tx -3% and HT1080NT lethal 1%.
`CC(=O)NC(Cc1cccc(C)c1)C(=O)NC1CCN(c2ncccc2[N+](=O)[O-])CC1` (centres undefined) gave KB-V1 MDR tox 15µM*, SW480 rerep -3%, KB-3-1 cytotox inactive, MCF10A rereplic -4%, HT1080 IDH1KD tx 0% and HT1080NT lethal 4%.
Screening COc1ccc(-c2cc(-c3nnc(COC(=O)c4ccc(O)cc4)o3)c3ccccc3n2)cc1OC returned KB-V1 MDR tox inconclusive, SW480 rerep inconclusive, KB-3-1 cytotox inactive, MCF10A rereplic inconclusive, HT1080 IDH1KD tx inconclusive and HT1080NT lethal inconclusive.
CCOC(=O)c1c(NC(=O)CSc2cn(CCNC(=O)c3c(F)cccc3F)c3ccccc23)sc2c1CCCC2 was read as KB-V1 MDR tox inactive and KB-3-1 cytotox inconclusive.
Screening O=C(NN=C(Cc1ccccc1)Cc1ccccc1)c1ccccc1O returned KB-V1 MDR tox inconclusive, SW480 rerep 18µM*, KB-3-1 cytotox inactive, MCF10A rereplic 12%, HT1080 IDH1KD tx -20% and HT1080NT lethal -16%.
For COc1cc(OC)c2cc(C(=O)N/N=C/c3cccc(OC)c3O)[nH]c2c1 the results were KB-V1 MDR tox inconclusive, SW480 rerep 3.3µM*, KB-3-1 cytotox inconclusive, MCF10A rereplic 18%, HT1080 IDH1KD tx 9.2µM* and HT1080NT lethal inconclusive.
O=C(Nc1ncc(Cc2cccc(Cl)c2)s1)C1=NCCN1 was read as KB-V1 MDR tox inactive, SW480 rerep 8%, KB-3-1 cytotox inactive, MCF10A rereplic -3%, HT1080 IDH1KD tx 0% and HT1080NT lethal 20µM*.
Screening CC(=O)Nc1ccc(C2CC(c3ccc(Cl)cc3)=NN2c2ccccc2)cc1 (centres undefined) returned KB-V1 MDR tox inactive, SW480 rerep 1.5µM*, KB-3-1 cytotox inactive, MCF10A rereplic 169%, HT1080 IDH1KD tx -29% and HT1080NT lethal inconclusive.
For COc1ccc(N(CC(=O)Nc2cc(C)on2)S(=O)(=O)c2ccc(Cl)cc2)cc1 the results were KB-V1 MDR tox inactive, SW480 rerep 1%, KB-3-1 cytotox inactive, MCF10A rereplic 1%, HT1080 IDH1KD tx -29% and HT1080NT lethal -7%.
For COc1ccc2nc(C)cc(SCC(=O)NNC(=O)COc3ccccc3)c2c1 the results were KB-V1 MDR tox inconclusive, SW480 rerep -6%, KB-3-1 cytotox inactive, MCF10A rereplic 7%, HT1080 IDH1KD tx 8% and HT1080NT lethal 0%.
Screening OC(COc1cccc2ccccc12)CN1CCN(c2cccc(Cl)c2)CC1 (centres undefined) returned KB-V1 MDR tox inactive, SW480 rerep 14%, KB-3-1 cytotox inactive, MCF10A rereplic 26µM*, HT1080 IDH1KD tx -3% and HT1080NT lethal -16%.
Screening CC1CCCC(NC(=O)CNC(=S)N(Cc2ccccc2)Cc2cccs2)C1C (centres undefined) returned KB-V1 MDR tox inconclusive, SW480 rerep inconclusive, KB-3-1 cytotox inactive, MCF10A rereplic 13µM*, HT1080 IDH1KD tx inconclusive and HT1080NT lethal inconclusive.
`CCS(=O)(=O)N1CCC(NC(=O)C(Cc2ccc(OC)c(OC)c2)NC(C)=O)CC1` (centres undefined) gave KB-V1 MDR tox inactive, SW480 rerep -8%, KB-3-1 cytotox inactive, MCF10A rereplic -1%, HT1080 IDH1KD tx 7% and HT1080NT lethal 8%.
